Hits are enriched below; roughly 7.9% of the tested compounds scored in any of these assays.
HT1080-NT tox – qHTS for induction of synthetic lethality in tumor cells producing 2HG: qHTS for the HT-1080-NT fibrosarcoma cell line; HT-1080-NT fibrosarcoma viability, CellTiter-Glo ATP luminescence, 48 h; Potency, µM (top dose mostly 46.1 µM), inactives show at the highest dose activity, negative = less viability, actives largely listed as cytotoxic; 360,000 compounds, 1.6% hits;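 note: NT is the 2HG producing partner of a matched IDH1 knockdown line; 0% = DMSO-treated cells and -100% = media-only wells without cells; nearly all actives have a fitted effect of over 55% in size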
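HT-1080-NT fibrosarcoma cells (2HG-overproducing), 750 cells/well in RPMI with 5% FBS, dosed after 2 h and incubated 48 h at 37C. CellTiter-Glo luminescence normalized to DMSO and no-cell wells; concentration-response curves fitted and classed.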
MCF10A rereplic – A quantitative high throughput screen for small molecules that induce DNA re-replication in MCF 10a normal breast cells | Potency, µM (titrated, usually from 46.1 µM), for the others: at the highest dose activity, positive = re-replication, most hits filed as activators | MCF 10A DNA re-replication, Hoechst nuclear intensity, 48 h | 350,000 compounds, 2.9% hits; note: % of control where 0% means no effect; nearly all actives have a fitted effect of over 50% in size
SW480 rerep – A quantitative high throughput screen for small molecules that induce DNA re-replication in SW480 colon adenocarcinoma cells | AID 624297, 2012 | Potency, µM (top dose mostly 46.1 µM), for the others: at the top dose re-replication activation, hits mostly activators | 340,000 compounds, 1.8% hits | SW480 DNA re-replication, Hoechst DNA content imaging, 48 h; note: % of control where 0% means no effect; nearly all actives have a fitted effect of over 55% in size
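DNA re-replication was detected as more nuclei of elevated Hoechst intensity after 48 hr exposure to compound (23 nL pinned per well of 250 cells).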
KB-3-1 tox – qHTS assay for MDR1-selective chemotherapeutics: Primary screen using the parental adenocarcinoma cell KB-3-1; KB-3-1 viability, CellTiter-Glo ATP luminescence, 72 h; Potency, µM (series often up to 46.1 µM), most hits filed as cytotoxic; 400,000 compounds, 1.4% hits; AID 1347075, 2019; note: % is set by controls: 0 for no effect and ±100 for the full control effect; nearly all actives have a fitted effect of over 60% in size
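Parental KB-3-1 adenocarcinoma cells in phenol-red-free DMEM with 10% FBS were pin-treated with compounds at several concentrations, incubated 72 h at 37 °C, and viability read by CellTiter-Glo luminescence; concentration-effect curves were fitted after normalization.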
HT1080 IDH1KD tx – qHTS for induction of synthetic lethality in tumor cells producing 2HG: qHTS for the HT-1080-IDH1KD cell line; HT-1080 IDH1 knockdown viability, ATP luminescence, 48 h; Potency, µM (series often up to 46.1 µM), without a hit: at the top dose activity, negative = toxicity, usual class: cytotoxic; 360,000 compounds, 2% hits;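 note: 0% = DMSO wells and -100% = cell-free medium wells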
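Assay cells: HT-1080 with IDH1 knockdown, 750 per well, RPMI/5% FBS. Exposure: 48 h at 37 °C following 2 h pre-incubation. Read: CellTiter-Glo luminescence; fitted concentration-response, curve class assigned.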
KB-V1 MDR tox – qHTS assay for MDR1-selective chemotherapeutics: Primary screen using the drug-selected MDR subline cells KB-V1 | 400,000 compounds, 3.4% hits | KB-V1 MDR cells viability, CellTiter-Glo, 72 h | Potency, µM (highest dose often 46.1 µM), actives largely listed as cytotoxic | AID 1347076, 2019; note: % is set by controls: 0 for no effect and ±100 for the full control effect; nearly all actives have a fitted effect of over 60% in size
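Cells of the MDR subline KB-V1 are plated, dosed with compound at multiple concentrations, and incubated 72 h at 37 degrees C; CellTiter-Glo is then added and luminescence read after 10 min.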
Active calls of the source: *. Calls come from the whole dose curve; as a rule, active = well fitted curve in the direction sought with a large enough effect; inconclusive = small, poorly fitted or top-dose-only effect, or another doubt; inactive = no such curve, though single readings can be large; an effect the other way counts as inactive or inconclusive. Potency is the fitted concentration of half-maximal effect.

`N#Cc1ccccc1CN1C(=O)NC(Cc2c[nH]c3ccccc23)C1=O` (stereo not given) gave HT1080-NT tox 2.2%, MCF10A rereplic -8.7%, SW480 rerep 9.0%, KB-3-1 tox inactive, HT1080 IDH1KD tx 11.6% and KB-V1 MDR tox inactive.
For CCN(CC)S(=O)(=O)c1ccc(Oc2ccc(S(=O)(=O)N(CC)CC)cc2)cc1 the results were HT1080-NT tox inconclusive, MCF10A rereplic 6.6%, SW480 rerep 0.9%, KB-3-1 tox inconclusive, HT1080 IDH1KD tx -29.4% and KB-V1 MDR tox 2.31µM*.
For Cc1cc(C(=O)NCc2ccc3c(c2)OCO3)n(-c2ccccc2)n1 the results were HT1080-NT tox 8.2%, MCF10A rereplic -0.3%, SW480 rerep -8.5%, KB-3-1 tox inactive, HT1080 IDH1KD tx -0.1% and KB-V1 MDR tox inactive.
`CCCCOc1ccc(C(=O)Nc2ccc(N3CCN(C(=O)C(C)C)CC3)cc2)cc1` gave HT1080-NT tox -5.0%, MCF10A rereplic 2.4%, SW480 rerep 1.5%, KB-3-1 tox inactive, HT1080 IDH1KD tx -17.4% and KB-V1 MDR tox inactive.
`COc1ccccc1C1NC(=O)NC(C)=C1C(=O)OC1CCCCC1` (stereo not given) gave HT1080-NT tox -2.6%, MCF10A rereplic 1.6%, SW480 rerep -13.7%, KB-3-1 tox inactive, HT1080 IDH1KD tx 2.9% and KB-V1 MDR tox inactive.
Screening CN(C)CCNC(=O)c1cccc2ccc(-c3ccc(-c4ccccc4)cc3)nc12 returned HT1080-NT tox -4.1%, MCF10A rereplic inconclusive, SW480 rerep inconclusive, KB-3-1 tox inconclusive, HT1080 IDH1KD tx inconclusive and KB-V1 MDR tox 11.6µM*.
For O=C(NC1CCCCCC1)c1ccc([N+](=O)[O-])s1 the results were HT1080-NT tox inconclusive, MCF10A rereplic inconclusive, SW480 rerep 18.4µM*, KB-3-1 tox inconclusive, HT1080 IDH1KD tx inconclusive and KB-V1 MDR tox inactive.
O=C(NCc1ccccc1Cl)C1CCC(CNS(=O)(=O)c2ccc(Cl)cc2)CC1 (stereo not given) was read as KB-3-1 tox inactive and KB-V1 MDR tox inactive.
Screening COc1ccc(NC(=O)CCCSc2ccccc2)cc1S(N)(=O)=O returned HT1080-NT tox 0.6%, MCF10A rereplic 2.1%, SW480 rerep 0.4%, KB-3-1 tox inactive, HT1080 IDH1KD tx -0.1% and KB-V1 MDR tox inactive.
Screening Cc1ccc(C)c(Cn2c(=O)n(CCCC(=O)NCc3ccco3)c(=O)c3sccc32)c1 returned HT1080-NT tox inconclusive, MCF10A rereplic 13µM*, SW480 rerep inconclusive, KB-3-1 tox 5.8µM*, HT1080 IDH1KD tx 9.2µM* and KB-V1 MDR tox inconclusive.
`COc1ncnc2c1N[C@@](C)(O)c1c(F)c(F)c(F)c(F)c1S2` gave HT1080-NT tox 2.3%, MCF10A rereplic 8.0%, SW480 rerep -0.6%, KB-3-1 tox inactive, HT1080 IDH1KD tx -9.0% and KB-V1 MDR tox inactive.
Screening COC(=O)[C@]12CCCCC=C1N(Cc1ccco1)C(=O)[C@H](CC(=O)NCc1cccc(C(F)(F)F)c1)C2 returned HT1080-NT tox -4.9%, KB-3-1 tox inactive, HT1080 IDH1KD tx -11.2% and KB-V1 MDR tox inactive.
`COc1ccc(NC(C)=O)cc1S(=O)(=O)NC(Cc1ccccc1)C(=O)O` (stereo not given) gave HT1080-NT tox -2.4%, MCF10A rereplic -10.2%, SW480 rerep 4.7%, KB-3-1 tox inactive, HT1080 IDH1KD tx -7.1% and KB-V1 MDR tox inactive.
For Cc1ccc(-c2csc(N(CCO)CCCn3c(C(F)(F)F)nc4cc(C(F)(F)F)ccc43)n2)cc1 the results were HT1080-NT tox -11.2%, MCF10A rereplic -33.4%, SW480 rerep 2.5%, KB-3-1 tox inactive, HT1080 IDH1KD tx -25.7% and KB-V1 MDR tox inactive.
Screening CC(=O)Nc1cccc(-c2ccnc3c2CC(C)(C(=O)NCc2cccc(Cl)c2)O3)c1 (stereo not given) returned HT1080-NT tox inconclusive, KB-3-1 tox 14.6µM*, HT1080 IDH1KD tx inconclusive and KB-V1 MDR tox inconclusive.
COc1ccc(-c2cc(C(F)(F)F)nc(NCc3cccs3)n2)cc1 was read as HT1080-NT tox inconclusive, MCF10A rereplic -0.7%, SW480 rerep 6.5%, KB-3-1 tox inactive, HT1080 IDH1KD tx inconclusive and KB-V1 MDR tox inactive.
For COc1ccc(CCN2C(=O)c3cccc4c(C(=O)N5CCCCC5)ccc(c34)C2=O)cc1OC the results were HT1080-NT tox 1.5%, MCF10A rereplic inconclusive, SW480 rerep -1.5%, KB-3-1 tox inactive, HT1080 IDH1KD tx 3.6% and KB-V1 MDR tox 2.91µM*.
For CCc1ccc(/C=C2\SC(=S)N(CCCC(=O)NCCCN3CCOCC3)C2=O)cc1 the results were HT1080-NT tox -17.9%, KB-3-1 tox inactive, HT1080 IDH1KD tx inconclusive and KB-V1 MDR tox inactive.
For COc1ccccc1C(=O)NCC(=O)N/N=C/c1cc(Br)ccc1OC(=O)/C=C\c1ccco1 the results were HT1080-NT tox inconclusive, MCF10A rereplic 16.4µM*, SW480 rerep inconclusive, KB-3-1 tox inactive, HT1080 IDH1KD tx -22.7% and KB-V1 MDR tox inconclusive.
CC(=O)N(C1=C(N)C(=O)c2ccccc2C1=O)C(C)C was read as HT1080-NT tox -11.7%, MCF10A rereplic 0.0%, SW480 rerep inconclusive, KB-3-1 tox inactive, HT1080 IDH1KD tx -8.0% and KB-V1 MDR tox inactive.
COc1cccc(NC(=O)Nc2nc(-c3ccc(OC)c(OC)c3)cs2)c1 was read as HT1080-NT tox 11.6µM*, MCF10A rereplic 20.6µM*, SW480 rerep 7.1%, KB-3-1 tox 18.4µM*, HT1080 IDH1KD tx 7.31µM* and KB-V1 MDR tox inconclusive.
`CCOCCCn1c(=N)c(C(=O)NCCN2CCOCC2)cc2c(=O)n3cccc(C)c3nc21` gave HT1080-NT tox -9.7%, MCF10A rereplic 2.91µM*, SW480 rerep 2.8%, KB-3-1 tox inactive, HT1080 IDH1KD tx -6.1% and KB-V1 MDR tox inactive.
For CC(=O)NCCC(=O)Nc1nc(-c2cccs2)c(-c2cccs2)s1 the results were HT1080-NT tox 1.0%, MCF10A rereplic 2.8%, SW480 rerep -2.6%, KB-3-1 tox inactive, HT1080 IDH1KD tx -3.2% and KB-V1 MDR tox inactive.
Screening S=C(NCc1ccc(Cl)cc1)NC1CCN(Cc2ccccc2)CC1 returned HT1080-NT tox 23.1µM*, MCF10A rereplic inconclusive, SW480 rerep 16.4µM*, KB-3-1 tox inconclusive, HT1080 IDH1KD tx 20.6µM* and KB-V1 MDR tox 16.4µM*.

Assay outcomes deposited in PubChem BioAssay by National Center for Advancing Translational Sciences (NCATS).
